# Laboratory results published in PubChem BioAssay (Tox21).
# Values without a mark were called inactive. Records with an inconclusive call do not appear. A call without a number means that no potency is given here. Active and inactive are the calls of the source. Unless noted, calls come from the whole dose curve; as a rule, active = well fitted curve in the direction sought with a large enough effect in the repeat runs; inconclusive = weak or mixed curves; inactive = no such curve, though single readings can be large; an effect the other way counts as inactive or inconclusive.
# Key:
# [1] = target: Thyrotropin receptor (Homo sapiens) (UniProt P16473); assay: qHTS assay to identify small molecule antagonists of the thyroid stimulating hormone receptor (TSHR) signaling pathway (AID 1259385; calls by dose curve; note: nearly all actives have a fitted effect of over 20% in size)
# Method in brief: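 Antagonist mode: compound-treated TSHR-expressing HEK293 cells were stimulated with 1.5 ng/mL TSH (final) in presence of Ro20-1724 for 30 min at RT. HTRF cAMP detection after 1 h; each compound tested at 15 concentrations, triplicate.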
# [2] = qHTS assay to identify small molecule agonists of the estrogen receptor alpha (ER-alpha) signaling pathway in the presence of an antagonist - cell viability counter screen (AID 1259386);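 note: series mostly up to about 92 µM; cells exposed to compounds for 22 h at 37 °C before the viability read; nearly all actives have a fitted effect of over 30% in size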
# Method in brief: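 ICI-182,780 at 10.0nM final accompanies the compound titration (15 concentrations, 22hr, 37C) on VM7Luc4E2 cells. The CellTiter-Fluor fluorescence readout runs in the same wells as the luciferase assay.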
# [3] = target: Progesterone receptor (Homo sapiens) (UniProt P06401); assay: qHTS assay to identify small molecule agonists of the progesterone receptor (PR) signaling pathway (AID 1346784; calls by dose curve; note: nearly all actives have a fitted effect of over 30% in size)
# Method in brief: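 Using charcoal-stripped serum (2%) to limit endogenous steroids, PR-UAS-bla HEK 293T cells received compounds for 16 hr at 37C after 6 hr plating; beta-lactamase FRET fluorescence was recorded following 2 hr substrate loading at room temperature.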
# [4] = target: Progesterone receptor (Homo sapiens) (UniProt P06401); assay: qHTS assay to identify small molecule antagonists of the progesterone receptor (PR) signaling pathway (AID 1346795; active = well fitted inhibition curve with a large enough effect in the signal ratio in the repeat runs, not every such curve was filed as active; the % refers to the signal ratio)
# Method in brief: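 Inhibition of R5020-induced (1 nM final) beta-lactamase reporter signal in PR-UAS-bla HEK293T cells was scored by FRET fluorescence after overnight (16 hr) compound treatment.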
# [5] = qHTS assay to identify small molecule antagonists of the progesterone receptor (PR) signaling pathway - cell viability counter screen (AID 1346798); note: series mostly up to about 92 µM; nearly all actives have a fitted effect of over 50% in size
# Method in brief: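 ATP content as viability readout: CellTiter-Glo luminescence, 30 min room temperature, in PR-UAS-bla HEK293T cells after 16 hr compound/R5020 treatment at 37C and 5% CO2.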
# [6] = qHTS assay to identify small molecule agonists of the progesterone receptor (PR) signaling pathway - cell viability counter screen (AID 1346799; calls by dose curve; note: nearly all actives have a fitted effect of over 45% in size)
# Method in brief: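 Cytotoxicity in PR-bla HEK293T cells: 16 h compound, 37C; CellTiter-Glo added post-FRET read; luminescence after 30 min RT.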
# [7] = qHTS assay to identify small molecule antagonists of the TGF-beta/Smad signaling pathway - cell viability counter screen (AID 1346824); note: nearly all actives have a fitted effect of over 50% in size
# Method in brief: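 Cytotoxicity counter-screen run in the same wells as the beta-lactamase Smad reporter read: CellTiter-Glo luminescence after 30 min at room temperature. HEK 293T SBE-bla cells had 5 hr compound exposure at 37 C with TGF-beta1 (0.25 ng/mL stock).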
# [8] = qHTS assay to identify small molecule agonists of the TGF-beta/Smad signaling pathway - cell viability counter screen (AID 1346829); note: top concentration of the series differs between compounds; nearly all actives have a fitted effect of over 45% in size
# Method in brief: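 HEK 293T SBE-bla line, 5 hr compound exposure at 37 C, multiplexed CellTiter-Glo viability read by luminescence.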
# [9] = qHTS assay to identify small molecule agonists of the TGF-beta/Smad signaling pathway (AID 1346859; active = well fitted activation curve with a large enough effect in the signal ratio in the repeat runs, not every such curve was filed as active; the % refers to the signal ratio; note: series mostly up to about 77 µM)
# Method in brief: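 Stable Smad binding element-beta-lactamase HEK 293T cells; 5 hr compound exposure at 37 C under 5% CO2; 2 hr room-temperature substrate step; fluorescence excited at 405 nm, collected at 460 nm and 530 nm.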
# [10] = target: Thyrotropin-releasing hormone receptor (Homo sapiens) (UniProt P34981); assay: qHTS assay to identify small molecule antagonists of the thyrotropin-releasing hormone receptor (TRHR) signaling pathway (AID 1346877; active = well fitted inhibition curve with a large enough effect in the repeat runs, not every such curve was filed as active; note: series mostly up to about 51 µM)
# Method in brief: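 Screening used HEK293 cells engineered with TRHR, with a brief 5 min room-temperature compound exposure preceding addition of TRH to 1 nM. The read-out was kinetic calcium-dye fluorescence, concentration-response from 15 doses in triplicate.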
# [11] = target: Thyrotropin-releasing hormone receptor (Homo sapiens) (UniProt P34981); assay: qHTS assay to identify small molecule agonists of the thyrotropin-releasing hormone receptor (TRHR) signaling pathway (AID 1346891; calls by dose curve;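 note: HEK293 cells expressing TRHR with calcium dye readout; series mostly up to about 58 µM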)
# Method in brief: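 In 1536-format, 1500 TRHR-Hek293 cells per well grew 18 h, took up calcium dye for 2 h at 37 °C, received compound, and were read kinetically; 15-point titrations, triplicates.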
# [12] = Human pregnane X receptor (PXR) small molecule agonists, qHTS cell viability counter screen (AID 1346977); note: nearly all actives have a fitted effect of over 50% in size
# Method in brief: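 Readout is CellTiter-Fluor fluorescence from PXR-Luc HepG2 cells. Plated cells rested 5hr, then were treated with compounds for 24hr at 37C and 5% CO2, with reagent present during the last hour.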
# [13] = Caspase-3/7 induction in HepG2 cells by small molecules, qHTS assay (AID 1346978); note: nearly all actives have a fitted effect of over 15% in size
# Method in brief: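 Caspase-3/7 induction was measured by Caspase-Glo 3/7 luminescence (30 min, room temperature) after a 17 hr compound exposure of wild-type HepG2 cells seeded at 2,000 per well and pre-incubated 5 hr.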
# [14] = Caspase-3/7 induction in CHO-K1 cells by small molecules, qHTS cell viability counter screen (AID 1346979); note: nearly all actives have a fitted effect of over 35% in size
# Method in brief: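 To flag cytotoxic compounds, treated CHO-K1 wild-type cells were given CellTiter-Fluor at 16hr and read fluorescently after 1hr at 37C; the caspase-3/7 luminescence was measured in these same wells.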
# [15] = Caspase-3/7 induction in CHO-K1 cells by small molecules, qHTS assay (AID 1346980); note: nearly all actives have a fitted effect of over 15% in size
# Method in brief: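 Luminescent Caspase-Glo 3/7 read (30min, room temperature) quantified apoptosis induction. Cells were wild-type CHO-K1, treated with compound for 17hr at 37 C and 5% CO2.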
# [16] = target: Nuclear receptor subfamily 1 group I member 2 (Homo sapiens) (UniProt O75469); assay: Human pregnane X receptor (PXR) small molecule agonists, qHTS assay (AID 1346982); note: nearly all actives have a fitted effect of over 35% in size; note: potency is the fitted concentration of half-maximal effect
# Method in brief: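 We seeded PXR-Luc HepG2 cells in assay medium containing 5% charcoal-stripped FBS, added compounds 5 hr later, incubated 24 hr, and read luminescence with ONE-Glo reagent.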
# [17] = Caspase-3/7 induction in HepG2 cells by small molecules, qHTS cell viability counter screen (AID 1346981); note: series mostly up to about 92 µM; nearly all actives have a fitted effect of over 30% in size
# Method in brief: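 Multiplexed with the caspase-3/7 assay: HepG2 cells, 16 hr compound treatment, CellTiter-Fluor viability detection by fluorescence.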
# [18] = target: Nuclear receptor subfamily 1 group I member 2 (Rattus norvegicus) (UniProt Q9R1A7); assay: Rat pregnane X receptor (rPXR) activation by small molecules, qHTS assay (AID 1346983); details: rPXR luciferase reporter cells, One-Glo luminescence, 24 h; active compounds read high; note: nearly all actives have a fitted effect of over 20% in size
# Method in brief: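 Luminescent readout (One-Glo luciferase, 30 min room temperature) followed 24 hr compound treatment at 37 C of rPXR cells plated 2,000 per well and preincubated 5hr; qHTS format with compounds delivered in DMSO.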
# [19] = target: Nuclear receptor subfamily 1 group I member 2 (Homo sapiens) (UniProt O75469); assay: CYP3A4 induction through human pregnane X receptor (PXR) by small molecules, qHTS assay (AID 1346984); note: nearly all actives have a fitted effect of over 40% in size
# Method in brief: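 qHTS, concentration-response format: HepG2 DPX-2 line, PXR/CYP3A4-luc. Exposure 24 h, 37C. Substrate Luciferin-IPA 3uM final, 3 h. Detection One-Glo, 30 min RT.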
# [20] = target: Nuclear receptor subfamily 1 group I member 2 (Homo sapiens) (UniProt O75469); assay: Human pregnane X receptor (PXR) activation by small molecules, qHTS assay (AID 1346985); note: nearly all actives have a fitted effect of over 40% in size
# Method in brief: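 DPX-2 cells (HepG2 co-transfected with a PXR response element and a CYP3A4-promoter luciferase construct) were seeded at 2,000 per well, rested 5 hr at 37C, then exposed to DMSO-dissolved compounds for 24 hr. Activation was read as luciferase luminescence.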
# Sequence of Progesterone receptor (Homo sapiens) (P06401 whole entry, looked up): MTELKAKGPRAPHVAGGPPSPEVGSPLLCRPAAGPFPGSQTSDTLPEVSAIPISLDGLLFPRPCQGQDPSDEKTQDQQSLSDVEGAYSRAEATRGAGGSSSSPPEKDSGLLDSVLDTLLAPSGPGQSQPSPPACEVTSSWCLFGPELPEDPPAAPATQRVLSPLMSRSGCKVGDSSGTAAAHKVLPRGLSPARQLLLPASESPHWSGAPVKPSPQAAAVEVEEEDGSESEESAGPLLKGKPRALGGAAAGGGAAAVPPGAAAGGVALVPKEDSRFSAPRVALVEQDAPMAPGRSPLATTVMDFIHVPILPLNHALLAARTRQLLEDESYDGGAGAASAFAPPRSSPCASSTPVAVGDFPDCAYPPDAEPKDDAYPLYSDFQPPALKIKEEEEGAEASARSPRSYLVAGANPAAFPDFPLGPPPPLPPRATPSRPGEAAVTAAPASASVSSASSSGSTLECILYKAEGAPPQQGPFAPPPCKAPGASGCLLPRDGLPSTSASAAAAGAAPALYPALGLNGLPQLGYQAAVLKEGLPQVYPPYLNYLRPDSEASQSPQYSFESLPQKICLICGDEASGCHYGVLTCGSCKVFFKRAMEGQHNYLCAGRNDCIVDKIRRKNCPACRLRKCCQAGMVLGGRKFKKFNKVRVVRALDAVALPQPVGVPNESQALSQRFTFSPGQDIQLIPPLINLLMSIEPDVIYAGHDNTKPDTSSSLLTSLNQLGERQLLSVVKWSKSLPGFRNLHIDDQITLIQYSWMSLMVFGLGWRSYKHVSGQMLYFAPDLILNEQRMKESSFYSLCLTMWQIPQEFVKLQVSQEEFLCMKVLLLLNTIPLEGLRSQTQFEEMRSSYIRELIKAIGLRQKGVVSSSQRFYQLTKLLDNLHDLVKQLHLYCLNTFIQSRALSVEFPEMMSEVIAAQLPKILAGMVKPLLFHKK
# Sequence of Thyrotropin receptor (Homo sapiens) (P16473 whole entry, looked up): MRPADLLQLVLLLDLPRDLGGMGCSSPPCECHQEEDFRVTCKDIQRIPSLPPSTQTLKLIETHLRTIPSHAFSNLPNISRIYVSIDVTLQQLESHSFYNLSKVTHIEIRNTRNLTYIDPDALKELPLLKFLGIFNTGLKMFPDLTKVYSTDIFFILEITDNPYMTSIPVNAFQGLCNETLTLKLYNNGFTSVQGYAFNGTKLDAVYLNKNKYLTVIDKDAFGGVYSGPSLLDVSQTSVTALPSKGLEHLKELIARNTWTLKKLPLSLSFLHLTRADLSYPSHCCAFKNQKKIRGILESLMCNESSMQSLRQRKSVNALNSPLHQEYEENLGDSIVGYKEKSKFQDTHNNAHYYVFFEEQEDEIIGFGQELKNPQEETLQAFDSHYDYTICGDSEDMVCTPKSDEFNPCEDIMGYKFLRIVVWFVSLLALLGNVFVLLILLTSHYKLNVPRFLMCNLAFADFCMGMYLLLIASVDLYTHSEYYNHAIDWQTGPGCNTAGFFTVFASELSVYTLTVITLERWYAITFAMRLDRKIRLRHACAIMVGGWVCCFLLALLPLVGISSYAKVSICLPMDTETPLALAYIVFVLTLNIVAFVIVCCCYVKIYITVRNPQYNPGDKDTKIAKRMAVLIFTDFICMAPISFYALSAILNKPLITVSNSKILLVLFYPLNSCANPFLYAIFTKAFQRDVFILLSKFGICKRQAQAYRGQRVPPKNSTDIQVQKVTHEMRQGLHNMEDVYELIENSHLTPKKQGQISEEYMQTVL
# Sequence of Thyrotropin-releasing hormone receptor (Homo sapiens) (P34981 whole entry, looked up): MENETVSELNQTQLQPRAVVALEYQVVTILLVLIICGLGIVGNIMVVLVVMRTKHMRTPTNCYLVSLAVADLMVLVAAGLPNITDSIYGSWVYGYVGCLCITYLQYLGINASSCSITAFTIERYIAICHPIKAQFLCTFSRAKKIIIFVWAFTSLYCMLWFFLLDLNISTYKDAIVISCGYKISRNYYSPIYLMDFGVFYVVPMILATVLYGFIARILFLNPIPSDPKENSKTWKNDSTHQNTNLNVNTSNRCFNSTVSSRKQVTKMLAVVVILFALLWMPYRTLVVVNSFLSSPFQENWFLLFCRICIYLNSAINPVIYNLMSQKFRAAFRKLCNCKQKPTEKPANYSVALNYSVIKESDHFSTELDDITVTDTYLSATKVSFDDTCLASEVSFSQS
# Sequence of Nuclear receptor subfamily 1 group I member 2 (Homo sapiens) (O75469 whole entry, looked up): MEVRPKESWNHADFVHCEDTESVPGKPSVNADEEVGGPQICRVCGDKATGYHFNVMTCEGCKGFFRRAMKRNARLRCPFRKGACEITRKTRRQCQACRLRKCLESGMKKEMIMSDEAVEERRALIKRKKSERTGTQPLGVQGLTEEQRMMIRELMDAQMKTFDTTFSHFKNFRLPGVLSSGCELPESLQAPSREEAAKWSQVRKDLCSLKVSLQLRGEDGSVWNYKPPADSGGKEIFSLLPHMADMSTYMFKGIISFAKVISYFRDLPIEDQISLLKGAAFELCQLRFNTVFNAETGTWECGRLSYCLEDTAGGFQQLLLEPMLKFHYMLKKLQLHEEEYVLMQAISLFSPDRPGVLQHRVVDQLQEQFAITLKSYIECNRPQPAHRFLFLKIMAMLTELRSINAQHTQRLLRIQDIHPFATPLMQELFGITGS
# Sequence of Nuclear receptor subfamily 1 group I member 2 (Rattus norvegicus) (Q9R1A7 whole entry, looked up): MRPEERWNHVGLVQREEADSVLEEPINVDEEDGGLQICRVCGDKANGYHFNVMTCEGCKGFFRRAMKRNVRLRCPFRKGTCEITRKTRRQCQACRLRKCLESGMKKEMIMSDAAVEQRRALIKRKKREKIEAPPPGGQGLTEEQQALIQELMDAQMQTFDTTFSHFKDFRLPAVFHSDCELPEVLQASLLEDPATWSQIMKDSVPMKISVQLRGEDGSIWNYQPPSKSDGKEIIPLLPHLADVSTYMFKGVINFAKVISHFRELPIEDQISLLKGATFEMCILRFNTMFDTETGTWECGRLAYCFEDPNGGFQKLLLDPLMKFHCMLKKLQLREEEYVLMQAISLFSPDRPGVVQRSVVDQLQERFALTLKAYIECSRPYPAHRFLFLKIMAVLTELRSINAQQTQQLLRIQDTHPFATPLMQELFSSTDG
smiles,measurement,setting,value
Cc1ccc(C=O)cc1C,outcome,[1],inactive
same,Potency,[2],inactive
same,Potency,[3],inactive
same,Potency,[4],inactive
same,Potency,[5],inactive
same,Potency,[6],inactive
same,outcome,[7],inactive
same,outcome,[8],inactive
same,outcome,[9],inactive
same,outcome,[10],inactive
same,outcome,[11],inactive
same,Potency,[12],inactive
same,Potency,[13],inactive
same,Potency,[14],inactive
same,outcome,[15],inactive
same,Potency,[16],inactive
Cc1nc2n(c(=O)c1CCN1CCC(c3noc4cc(F)ccc34)CC1)CCC[C@H]2O,"activity change, negative = inhibition",[1],-7.26% [at 19 µM]
same,"activity change, negative = cytotoxicity",[2],-2.18% [at 19 µM]
same,activation,[3],-1.98% [at 19 µM]
same,"activity change, negative = inhibition",[4],1.27% [at 18.9 µM]
same,"activity change, negative = cytotoxicity",[5],-12.9% [at 18.9 µM]
same,"activity change, negative = cytotoxicity",[6],-13.8% [at 19 µM]
same,"viability change, negative = cytotoxic",[7],1.49% [at 15.8 µM]
same,"activity change, negative = cytotoxicity",[8],-1.25% [at 15.8 µM]
same,activation,[9],0.469% [at 15.8 µM]
same,"activity, negative = inhibition",[10],-5.29% [at 10.5 µM]
same,activation,[11],-0.0294% [at 11.8 µM]
same,"activity change, negative = cytotoxicity",[12],-2.46% [at 19 µM]
same,caspase activation,[13],0.536% [at 19 µM]
same,"activity change, negative = cytotoxicity",[14],8.49% [at 19 µM]
same,caspase-3/7 activation,[15],0.349% [at 19 µM]
same,"activity change, negative = cytotoxicity",[17],0.92% [at 19 µM]
same,activation,[16],13.9% [at 19 µM]
CNS(=O)(=O)CCc1ccc2[nH]cc(C3CCN(C)CC3)c2c1,outcome,[1],inactive
same,Potency,[2],inactive
same,Potency,[3],inactive
same,Potency,[4],inactive
same,Potency,[5],inactive
same,Potency,[6],inactive
same,outcome,[7],inactive
same,outcome,[8],inactive
same,outcome,[9],inactive
same,outcome,[10],inactive
same,outcome,[11],inactive
same,Potency,[12],inactive
same,Potency,[13],inactive
same,Potency,[14],inactive
same,Potency,[17],inactive
same,Potency,[16],inactive
CCOC(=O)[C@H](CCc1ccccc1)N[C@@H](C)C(=O)N1C(=O)N(C)C[C@H]1C(=O)O,outcome,[1],inactive
same,Potency,[2],inactive
same,Potency,[3],inactive
same,Potency,[4],inactive
same,Potency,[5],inactive
same,Potency,[6],inactive
same,outcome,[7],inactive
same,outcome,[8],inactive
same,outcome,[9],inactive
same,outcome,[10],inactive
same,outcome,[11],inactive
same,Potency,[12],inactive
same,Potency,[13],inactive
same,Potency,[14],inactive
same,outcome,[15],inactive
same,Potency,[17],inactive
same,Potency,[16],inactive
same,max activation,[18],-1.3%
same,Potency,[19],inactive
same,Potency,[20],inactive
CC(C)c1ccc2cc(C(C)C)ccc2c1,outcome,[1],inactive
same,Potency,[2],inactive
same,Potency,[3],inactive
same,Potency,[4],inactive
same,Potency,[5],inactive
same,Potency,[6],inactive
same,outcome,[7],inactive
same,outcome,[8],inactive
same,outcome,[9],inactive
same,outcome,[10],inactive
same,outcome,[11],inactive
same,Potency,[12],inactive
same,Potency,[13],inactive
same,Potency,[14],inactive
same,outcome,[15],inactive
same,Potency,[17],inactive
same,Potency,[16],61.1 µM (active)
CCCCCCCCCCl,outcome,[1],inactive
same,Potency,[2],inactive
same,Potency,[3],inactive
same,Potency,[4],inactive
same,Potency,[5],inactive
same,Potency,[6],inactive
same,outcome,[7],inactive
same,outcome,[8],inactive
same,outcome,[9],inactive
same,outcome,[10],inactive
same,outcome,[11],inactive
same,Potency,[12],inactive
same,Potency,[13],inactive
same,Potency,[14],inactive
same,outcome,[15],inactive
same,Potency,[17],inactive
same,Potency,[16],inactive
CC(C)CC(C)CC(C)CC(C)COC(=O)c1ccccc1C(=O)OCC(C)CC(C)CC(C)CC(C)C (stereo not given),outcome,[1],inactive
same,Potency,[2],inactive
same,Potency,[3],inactive
same,Potency,[4],inactive
same,Potency,[5],inactive
same,Potency,[6],inactive
same,outcome,[7],inactive
same,outcome,[8],inactive
same,outcome,[9],inactive
same,outcome,[10],inactive
same,outcome,[11],inactive
same,Potency,[12],inactive
same,Potency,[13],inactive
same,Potency,[14],inactive
same,outcome,[15],inactive
same,Potency,[17],inactive
same,Potency,[16],inactive
